NS1 function inh = influenza NS1 inhibition; hit rate 0.4% among 270,000; Potency, µM (highest dose often 46.1 µM); calls by dose curve; also: actives are rising curves; nearly all actives have a fitted effect of over 50% in size
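Recovery from NS1-induced slow growth read by OD600 in budding yeast switched to galactose assay medium (pH 6.0, -URA) at 1:100 dilution. Compound 23 nl per well; the matching strain lacking NS1 serves as control.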
Pf growth 48h = P. falciparum growth inhibition at 48 hours (one generation) | P. falciparum luciferase growth in erythrocytes, 48 h | Potency, µM (top dose mostly 28.7 µM), hits mostly inhibitors | hit rate 5.9% among 310,000
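A one-generation exposure of luciferase-tagged malaria parasites in RPMI 1640/Albumax erythrocyte culture, 37 C and 5% CO2. Inhibition is inferred from decreased luminescence after adding detection reagent.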
HCV inh = HCV inhibition; Huh7.5.1 HCVcc-Cre infection, luciferase reporter, 44 h; Potency, µM (titrated, usually from 41.8 µM), most hits filed as inhibitors; hit rate 3.4% among 340,000; AID 651820
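Whole-lifecycle infectious HCVcc-Cre system; cells 1,000/well, compound then virus (~0.5 moi) added 4 h after plating, 44 h culture. Luciferase read 15 sec following 15 min substrate incubation, room temp.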
SARS PLP yeast = blocks SARS-CoV papain-like protease in a yeast assay; Potency, µM (top dose mostly 32.9 µM), actives largely listed as activators; S. cerevisiae expressing SARS-CoV PLpro, growth rescue; hit rate 0.19% among 330,000; calls by dose curve; also: nearly all actives have a fitted effect of over 55% in size
Pf growth 96h = P. falciparum growth inhibition at 96 hour, primary screen for plastid delayed-death inhibitors. P. falciparum luciferase reporter growth, 96 h. Potency, µM (top dose mostly 28.7 µM), most hits filed as inhibitors. hit rate 6.9% among 320,000. AID 504834
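P. falciparum expressing integrated firefly luciferase, in erythrocytes at 2% hematocrit, 0.05% parasitemia, incubated with compounds 96 h at 37 C, 5% CO2. Growth inhibition read as loss of luminescence; two-generation exposure targets delayed-death apicoplast inhibitors.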
AMA1 RON2 block = AMA1-RON2 (P. falciparum) interaction inhibition. AID 720542. AlphaScreen AMA1-biotinylated RON2 peptide binding. Potency, µM (titrated, usually from 58.2 µM), hits mostly inhibitors. hit rate 0.2% among 360,000; also: nearly all actives have a fitted effect of over 45% in size
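AMA1 (3D7) with his tag at 25 nM final met compounds first, then biotinylated RON2 peptide at 25 nM; detection used donor plus acceptor beads, 10 µg/mL apiece, read by AlphaScreen after 30 min at room temperature.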
Numbers stand for hits; i = inactive; ? = inconclusive; nt = not tested or not shown; [ ] = dose if it differs, or a comment. A selection: hits, their analogues and other compounds. The true share with any hit is near 12%. Unless noted, calls follow the shape of the dose curve; as a rule, active = well fitted curve in the direction sought with a large enough effect; inconclusive = small, poorly fitted or top-dose-only effect, or another doubt; inactive = no such curve, though single readings can be large; an effect the other way counts as inactive or inconclusive.

SMILES | NS1 function inh | Pf growth 48h | HCV inh | SARS PLP yeast | Pf growth 96h | AMA1 RON2 block
CC12CCC(=O)N1C(C(=O)OCC(=O)Nc1ccc(C(F)(F)F)cc1)CS2 (configuration not stated) | nt | i | i | i | i | i
Cc1ccc(Cl)cc1N1CCN(CCN)CC1 | i | ? | 10µM | i | ? | i
CNC[C@H](CC1CCCCC1)NC[C@H](CO)NCC1(c2ccccc2)CC1 | i | ? | ? | i | ? | i
COc1ccc(NS(=O)(=O)c2cccc(C(=O)NCC(c3ccccc3OC)N3CCCC3)c2)cc1 (configuration not stated) | nt | 10µM | i | i | ? | i
CCN1CCN(Cc2c3ccccc3cc3ccccc23)CC1 | i | ? | i | i | i | i
COc1ccc(-n2nc(C(=O)NCC(=O)N3CCCC3)c3ccccc3c2=O)c(OC)c1 | i | i | i | i | i | i
Cn1cc(S(=O)(=O)N2CCCC2)cc1C(=O)NCCc1ccccc1 | i | i | ? | i | 2.62µM | i
O=C(Cn1nc2n(c1=O)-c1ccccc1SC2)N/N=C/c1cccs1 | i | i | i | i | i | i
NC(=O)c1ccc(NC(=O)CN2CCN(C(=O)c3ccco3)CC2)cc1 | i | i | i | i | 2.3µM | i
FC1(F)C(F)(F)C(F)(F)C2(F)C(F)(F)C(F)(F)C(F)(F)C(F)(F)C2(F)C1(F)F (configuration not stated) | nt | i | nt | nt | i | nt
CCCCN(CC)CCCNC(=O)c1cc2c(=O)n(CC)c3ccccc3c2s1 | i | i[0.00184 µM] | 25.1µM | i | i | i
C/C(=N/NC(N)=S)c1cc2ccc(O)cc2oc1=O | i | ? | i | i | 0.83µM | i
C/C(=N\NC(=O)c1cccc(N/N=C(\C)c2ccc([N+](=O)[O-])cc2)c1)c1ccc([N+](=O)[O-])cc1 | i | 1.7µM | i | i | 4.1µM | i
Cc1ccc2nc(-c3ccccc3)cc(C(=O)N3CCN(S(=O)(=O)c4c(C)noc4C)CC3)c2c1 | nt | 12µM | ? | i | 10µM | ?
CCN(CC)S(=O)(=O)c1ccc(C)c(NCC(=O)Nc2ccc(C#N)c(Cl)c2)c1 | i | ? | 13µM | i | 5.2µM | i
NC(=S)N/N=C/c1ccc(C(F)(F)F)cc1 | i | i | i | ? | i | i
Cc1cc(N)ccc1NC(=O)CN1CCCC1 | i | i | i | i | ? | i
COc1ccc(CCNC(=O)C(C)c2ccc([N+](=O)[O-])cc2)cc1 (configuration not stated) | nt | i | i | i | 8.3µM | i
O=C(O)c1ccccc1N1C(=O)c2cccc3cccc(c23)C1=O | i | i | i | i | 8.3µM | i
O=C(Cc1ccccc1)Nc1ccccc1N1CCN(c2ccccc2)CC1 | i | 9.3µM | i | i | nt | i
COCOc1ccc(C2CC(=O)c3c(OCOC)cc(OCOC)cc3O2)cc1 (configuration not stated) | nt | nt | ? | nt | nt | i
COCCN1CCN(C(=O)c2ccc3oc(CCc4ccccc4)nc3c2)CC1 | i | i | nt | i | i | i
CCC(C)c1ccccc1N1CC(C(=O)Nc2ccc(C)c(S(=O)(=O)N3CCOCC3)c2)CC1=O (configuration not stated) | nt | 13.1µM | i | i | ? | i
C#CCOc1c(/C=C\c2nc(O)c([N+](=O)[O-])c(=O)[nH]2)cc(Br)cc1OC | i | 5.2µM | i | i | ? | i
COCCn1c(SCC(=O)NC(C)c2ccc(F)cc2)nc2ccccc21 (configuration not stated) | i | i | ? | i | i | i
CC(=O)c1sc(Nc2nc3cc4c(cc3s2)OCO4)nc1C | i | i | ? | i | ? | i
COc1ccc(NC(=O)CN2C(=O)NC3(CC(C)CC(C)(C)C3)C2=O)cc1S(=O)(=O)N1CCCCC1 (configuration not stated) | nt | 13µM | i | nt | ? | i
CC(NC(=O)/C(C#N)=C1\N=C(NC(=O)c2cccs2)c2ccccc21)c1ccccc1 (configuration not stated) | i | i | i | ? | i | i[2.32 µM]

Assay outcomes: PubChem BioAssay, National Center for Advancing Translational Sciences (NCATS)
